Reference: PubChem BioAssay (NCI)
This is part of a sample that, as a whole, favours compounds with a hit. Of some 83,000 tested, about 20% had one in any assay.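 48-hour exposure, single concentration, 96-well plates; percent growth endpoint where 0 means no net growth. Active: below 10.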 Unmarked numbers belong to inactive results. The source made the active and inactive calls.

system: IGROV1 ovarian; assay: NCI-60 one-dose screen, 48 h (100 = growth as untreated, 0 = no growth, -100 = all killed); details: 10 µM unless noted

SMILES | growth
CCOC(=O)c1ccccc1OC(=O)NNc1ccccc1 | 60.4%
CC(=O)n1c2ccccc2c2ccccc21 | 101%
CSc1ccc2c(c1)N(CCC1CCCCN1C)c1ccccc1S2 (stereo unspecified) | 36.4%
O=C(/C=C/c1cc2ccccc2[nH]c1=O)c1ccc(O)cc1 | 53.8%
COc1ccc(-c2c(-c3cc(OC)c(OC)c(OC)c3)noc2N)cc1 | 22.4%
Clc1ccc(-c2nc(-c3cccs3)no2)c(Cl)c1 | 66.8%
CC(C)C/C(=N\NC(=O)c1ccncc1)c1cc(Cl)ccc1O | 9.3% (active)
COc1ccc(/C=N/NC(=O)c2ccc(S(C)(=O)=O)cc2)cc1OC | 109%
CO[C@H]1/C=C/O[C@@]2(C)Oc3c(C)c(O)c4c(O)c(c(/C=N/N5CCN(C)CC5)c(O)c4c3C2=O)NC(=O)/C(C)=C\C=C\C(C)[C@H](O)[C@@H](C)[C@@H](O)[C@@H](C)[C@@H](OC(C)=O)[C@@H]1C (stereo partly specified) | 105%
COc1cc(/C=C/C(=O)c2ccc(F)cc2)ccc1OCCCCCOc1cc2c(cc1OC)C(=O)N1CCCC1C=N2 (stereo unspecified) | -66.5% (active)
CCCCOc1ccc(C(C)(C)c2ccc(OCCCC)cc2)cc1 | 103%
CCCCCCCC/C=C/CCCCCCCC1=NC(C)(C)CN1CCO | -40.5% (active)
COc1cc(/C=C2\COc3ccc(O)c(O)c3C2=O)cc(OC)c1 | -61.3% (active)
CCCCCCCC/C=C/CCCCCCCC1=NC(C)(C)CN1CC(C)O (stereo unspecified) | -15.1% (active)
CC12CCC3C(CCC4CC(=O)/C(=C\O)CC43C)C1CCC(=O)O2 (stereo unspecified) | 95.1%
Nc1ccccc1-c1ccc([N+](=O)[O-])cc1 | 56.2%
CC(C)COCC(CN(Cc1ccccc1)c1ccccc1)N1CCCC1 (stereo unspecified) | 53.3%
O=C(Cc1ccccn1)C(F)(F)C(F)(F)C(F)(F)F | 123%

SMILES | growth
CC1=C(C(=O)Nc2ccccc2)C(c2ccc3c(c2)OCCO3)NC(=O)N1 (stereo unspecified) | 104%
O=C(/C=C/c1ccccc1)CC(c1ccccc1)N1CCOCC1 (stereo unspecified) | 91.8%
COc1cccc(/C=C2\COc3ccc(O)c(O)c3C2=O)c1OC | -39.9% (active)
Cc1cc(CC(=O)O)n(C)c1C(=O)c1ccc(Cl)cc1 | 114%
CCOc1cc(C(C)(C)C)ccc1C1=N[C@H](c2ccc(Cl)cc2)[C@H](c2ccc(Cl)cc2)N1C(=O)N1CCN(CC#Cc2cccc3c2CN([C@@H]2CCC(=O)NC2=O)C3=O)CC1 | 8.46% (active)
CCCCCCCCCCCCCCCCCC1=NC(C)(C)CN1CCO | -26.4% (active)
COc1ccc(OC)c(/C=C/c2nc(=S)n(-c3ccc(Cl)cc3)[nH]2)c1 | 40.1%
Clc1ccccc1[C@@H]1C[C@@H]2Cc3cc(Br)c4ccccc4c3N1O2 | 48.7%
CCCCC(C#N)C(N)=O (stereo unspecified) | 113%
Cc1cccc(Cl)c1NC(=O)c1ccc2nc(NC(=O)NC3CC(C)(C)NC(C)(C)C3)sc2c1 | 65.2%
Cc1c(C(N)=O)sc2c1C(=O)N(Cc1ccccc1)C1=NN=C(c3ccc(Cl)cc3)CN12 | 42.6%
ClC1=C(Cl)C(=C2C(Cl)=C(Cl)C(Cl)=C2Cl)C(Cl)=C1Cl | 108%
Clc1ccc(-n2cnc3c(Cl)ncnc32)cc1Cl | 54.6%
OC(c1cc(C(F)(F)F)nc2c(C(F)(F)F)cccc12)C1CCCCN1 (stereo unspecified) | 44.7%
CC[C@]1(O)CC2CN(CCc3c([nH]c4ccccc34)[C@@](C(=O)OC)(c3cc4c(cc3OC)N(C)[C@H]3[C@@](O)(C(=O)OC)[C@H](OC(C)=O)[C@]5(CC)C=CCN6CC[C@]43[C@@H]65)C2)C1 (stereo partly specified) | 15.9%
CC1CC(C)/C(=N/NC(N)=O)C(C(O)CC2CCC(=O)NC2=O)C1 (stereo unspecified) | 30.1%
CN1C(=O)/C(=C/c2nc(-c3cccc(F)c3)n3ccccc23)c2ccccc21 | 7.47% (active)
O=C1OCCCCCCCCCC#Cc2ccccc21 | 72.1%
